Hit rate of the full screen: of about 310,000 compounds, about 14,000 (4.5%) showed an effect of 50% or more. Effects have a minus sign here. Shown is part of a subset that was picked to be rich in strong results.
target: human ether-à-go-go-related gene (hERG) potassium channel (human, UniProt Q12809); experiment: primary screen, population patch clamp on CHO cells stably expressing hERG; higher = less effect of the substance
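Further: peak tail current of the secondary pulse compared with the same well before compound.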

Chain of human ether-à-go-go-related gene (hERG) potassium channel (Q12809 whole entry, looked up): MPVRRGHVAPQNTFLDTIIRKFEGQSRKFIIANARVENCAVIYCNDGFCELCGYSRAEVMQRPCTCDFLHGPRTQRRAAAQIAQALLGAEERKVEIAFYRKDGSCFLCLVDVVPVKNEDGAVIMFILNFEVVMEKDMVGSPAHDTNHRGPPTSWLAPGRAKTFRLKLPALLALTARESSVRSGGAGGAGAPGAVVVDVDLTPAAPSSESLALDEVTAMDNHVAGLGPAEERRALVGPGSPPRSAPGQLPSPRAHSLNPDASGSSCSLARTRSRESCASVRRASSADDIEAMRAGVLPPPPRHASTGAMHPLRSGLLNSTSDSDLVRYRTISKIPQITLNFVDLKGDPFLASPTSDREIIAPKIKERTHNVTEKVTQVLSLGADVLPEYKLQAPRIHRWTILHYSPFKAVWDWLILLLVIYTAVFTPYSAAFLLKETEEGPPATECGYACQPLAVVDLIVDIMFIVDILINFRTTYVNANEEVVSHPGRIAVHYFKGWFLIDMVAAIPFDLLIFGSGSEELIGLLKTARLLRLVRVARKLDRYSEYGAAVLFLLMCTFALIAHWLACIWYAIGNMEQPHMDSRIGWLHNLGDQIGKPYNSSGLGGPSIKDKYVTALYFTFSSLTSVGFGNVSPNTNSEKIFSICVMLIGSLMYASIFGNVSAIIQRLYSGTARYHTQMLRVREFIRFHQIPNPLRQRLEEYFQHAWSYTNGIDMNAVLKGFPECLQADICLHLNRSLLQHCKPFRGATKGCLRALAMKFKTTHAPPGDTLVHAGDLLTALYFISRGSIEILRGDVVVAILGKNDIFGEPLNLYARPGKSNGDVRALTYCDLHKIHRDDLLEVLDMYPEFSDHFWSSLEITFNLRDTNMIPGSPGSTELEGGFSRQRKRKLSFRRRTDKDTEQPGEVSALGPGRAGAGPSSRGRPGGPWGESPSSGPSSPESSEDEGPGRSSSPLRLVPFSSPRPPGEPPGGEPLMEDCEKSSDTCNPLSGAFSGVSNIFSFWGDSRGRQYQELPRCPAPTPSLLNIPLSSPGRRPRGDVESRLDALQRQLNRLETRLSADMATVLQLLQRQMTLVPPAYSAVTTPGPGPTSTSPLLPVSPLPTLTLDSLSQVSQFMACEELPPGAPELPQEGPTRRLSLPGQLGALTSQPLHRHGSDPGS

SMILES | hERG current change (%, negative = inhibition) at 10uM [%]
Cc1ccc(Nc2nc(N)nc(CN3CCCCCC3)n2)c(C)c1 | -45.8
O=C(Nc1ccccc1C(=O)NC1CC1)c1ccccc1 | 12.9
O=C(CN1C2CCCC1CC(NC(=O)c1ccccc1)C2)Nc1ccccc1 (centres unmarked) | -50.7
COc1ccc(N2CCN(CC(=O)Nc3ccccc3C(=O)NCc3ccccc3)CC2)cc1 | -55.9
CN(c1ccc(C(=O)N2CCN(Cc3ccc4c(c3)OCO4)CC2)cc1)S(=O)(=O)c1ccccc1 | -38.3
Cc1ncoc1C(=O)N1CCc2c([nH]c3ccccc23)C1C(C)(C)C (centres unmarked) | -65.3
CCN(CC(=O)NCc1ccc(Cl)cc1)C(=O)/C=C/c1cc(OC)c(OC)c(OC)c1 | 3.83
FC(F)(F)c1cc(N2CCN(Cc3ccccc3)CC2)c2ccccc2n1 | 10.9
CN(CC(=O)N1CCN(c2cccc(Cl)c2)CC1)S(=O)(=O)c1cccs1 | -32.9
CN(C)CCCN(C(=O)c1ccc(S(=O)(=O)N2CCc3ccccc3C2)cc1)c1nc2c(F)cc(F)cc2s1.Cl | -15.2
COc1ccccc1C(=O)N/C(N)=N/c1nc2ccccc2o1 | 1.36
Cc1ccc(CN2CC(C(=O)Nc3cccc(S(=O)(=O)N4CCCCC4)c3)CC2=O)cc1 (centres unmarked) | 6.85
COc1ccc2cc(CN(CCc3ccccc3)Cc3nnnn3Cc3ccco3)c(=O)[nH]c2c1 | -29.7
O=C(NCC1(N2CCOCC2)CCCCC1)c1ccc(Cl)c(S(=O)(=O)NCc2ccco2)c1 | -52.1
O=C(CN1C(=O)S/C(=C\c2cccs2)C1=O)Nc1ccc(O)cc1C(=O)O | 8.88
CCN(C(=O)CSc1nc2ccccc2n1CC)C1CCS(=O)(=O)C1 (centres unmarked) | 0.264
CCOC(=O)c1c(C)[nH]c(C)c1S(=O)(=O)N(C)CC(=O)Nc1ccccc1OC | -60
COc1ccc(N2CCN(C(CNS(=O)(=O)c3ccccc3)c3ccccc3)CC2)cc1 (centres unmarked) | -22.5
CC(=O)N1CCN(c2cc(N3CCCC3)c(F)cc2[N+](=O)[O-])CC1 | 5.05

SMILES | hERG current change (%, negative = inhibition) at 10uM [%]
O=C(CN1C(=O)c2ccc([N+](=O)[O-])cc2C1=O)NC1CCCCCC1 | 1.09
Cc1ccc(NC(=O)CCc2nnc3ccc(NCc4ccco4)nn23)cc1 | -2.39
CCCNC(=O)C1CC2Cn3c(nc4ccccc43)C2N1C (centres unmarked) | 12.8
CCOC(=O)c1ccc(NC(=O)c2cccc3c2C(=O)N(CC2CCCO2)C3)cc1 (centres unmarked) | -2.27
C(=N\Nc1nncc2ccccc12)/c1ccccc1 | 1.52
CCOC(=O)c1[nH]c2ccc(F)cc2c1NC(=O)CN1CCN(C/C=C/c2ccccc2)CC1 | -80.7
CC(=O)Nc1ccc(N(C(=O)CNC(=O)c2ccco2)C(C(=O)NC2CCCC2)c2ccco2)cc1 (centres unmarked) | 3.72
Cc1ccc(-c2nnc3ccc(SCC(=O)N4CCCc5ccccc54)nn23)cc1 | -12.5
COc1ccc(/C(O)=C2/C(=O)C(=O)N(CC3CCCO3)C2c2ccc(OC)c(OC)c2)cc1 (centres unmarked) | 1.45
COc1cc(/C=C(/C#N)c2nc3ccccc3[nH]2)ccc1OC(=O)c1ccco1 | -6.24
COC(=O)Cn1c(C(=O)N2CCCC2)cc2c1C[C@H]1CN(C(=O)c3ccccc3)[C@@](Cc3ccc(F)cc3)(C(=O)OC)[C@@H]21 | -67.4
C[C@H](NCCc1ccc(O)cc1)[C@H](O)c1ccc(O)cc1.Cl | 6.27
Nc1ccccc1SCC(=O)Nc1ccc2c(c1)OCCO2 | 3.12
CN(C)CCCN(C(=O)C1=COCCO1)c1nc2ccc(Br)cc2s1.Cl | -67.2
COCc1c(C(=O)N2CCN(Cc3c(F)cccc3Cl)CC2)oc2ccccc12 | -12.2
COc1cc2cc(CN(CCc3cccc(C)c3)C(=S)NCCCN(C)C)c(=O)[nH]c2cc1OC | -1.74
CCC1CCCCN1CC(O)COCc1cccc(OC)c1 (centres unmarked) | 3.15
Cc1ccc(CN2CCN(C(=O)CCc3ccccc3)CC2)cc1 | -19.1
CCN(CC)CCCN(Cc1cc2cc3c(cc2[nH]c1=O)OCO3)C(=S)Nc1ccc(OC)cc1 | -46.8

SMILES | hERG current change (%, negative = inhibition) at 10uM [%]
COCCCn1c(C(=O)N2CCOCC2)cc2c(=O)n3cccc(C)c3nc21 | -11.4
COc1cc(O)c(C(CCN2CCCCC2)c2cc(OC)c(OC)c(OC)c2)c(OC)c1 (centres unmarked) | 4.24
Cc1cccc(C(=O)Nc2ccccc2SCC(=O)Nc2ccc(C)c(Cl)c2)c1 | 28.5
O=S(=O)(CCSc1nc2ccccc2o1)c1nc2ccccc2s1 | -5.57
COc1cc(/C(C)=N/NC(=O)CN2CCN(S(=O)(=O)c3ccc(C)cc3)CC2)ccc1O | -11.6
O=C(Nc1ccc(Cl)cc1)NC1CCCC1Cc1ccco1 (centres unmarked) | -15.3
CCCCn1c(N)c(C(=O)OCCOC)c2nc3ccccc3nc21 | -42.4
Cc1ccccc1NC(=O)c1ccc([N+](=O)[O-])o1 | 11.5
CCOC(=O)N1CCC(Nc2c(NCCCN(CC)Cc3ccccc3)c(=O)c2=O)CC1 | 6.06
C[C@H](NC(=O)c1cc2cc(Cl)ccc2n1C)C(=O)N1CCC[C@H]1C(=O)O | 13.7
COc1ccc(Nc2nc(N3CCCCC3)nc(N3CCCCC3)n2)c(OC)c1 | 15.2
Cc1nn(Cc2ccc(Cl)cc2Cl)c(C)c1NC(=O)NC12CC3CC(CC(C3)C1)C2 | 7.38
COc1cccc(C(c2c(NC(=O)c3ccccc3)sc(C)c2C)N2CCN(C)CC2)c1 (centres unmarked) | -17.6
COc1ccccc1NC(=O)CN(Cc1ccco1)C(=O)c1ccc(-n2nc(C)cc2C)cc1 | -51.2
c1ccc(N2CCN(c3ncnc4sc5c(c34)CCC5)CC2)cc1 | 12.4
C/C(=N\NC(=O)CN1CCN(S(=O)(=O)c2ccc(C)cc2)CC1)c1ccncc1 | -77.1
CCN(CC)CCNC(=O)CCn1nc(-c2ccc(Cl)cc2)ccc1=O | -34.4
O=C(CCN1C(=O)/C(=C/c2ccc(F)cc2)SC1=S)NCCCn1ccnc1 | -63.6

Reference: paper PMC4336329 (PLoS ONE, 2015)
